In PubChem BioAssay AID1508600 (Functional Genomics Laboratory (NCATS/FGL), 2020):
The campaign covered roughly 53,000 sequences. About 3,700 (7%) were called active.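 How the source made its calls: active means gene knockdowns whose robust z-score for IL-1 alpha signal is at least 2 or at most -2, so actives lie on both sides; inactive means the rest.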 The sample as a whole holds a higher share of actives than the screen did.

Assay: Components of the Cytosolic LPS Sensing Pathway: Gene Identification via Genome-wide siRNA Screen;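 further: robust z of the log signal after scaling to non-targeting control siRNA wells of the plate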
Conditions: RAW264.7 macrophages, IL-1a HTRF, actives lie on both sides, screened at 100 nM (by protocol), cells primed 5 h with Pam3CSK4 first
In short: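 Knockdown: 100 nM siRNA, 48h, RAW264.7. Stimulation: Pam3CSK4 5 h, then LipidA via TransIT-TKO 24 h. Output: supernatant IL-1a HTRF, negative-control-normalized, log robust z-score; viability by CellTiter-Glo.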
For CCCUAAGAGAGCCUAAAACTT against Serpina3c, the z-score was -1.12 (inactive).
In the case of CCGGAGCACCAUUAAGGUUTT against Nudt11, the z-score is reported as 4.75 (active).
With GGUUAUUUCUCUCUCCCUATT against Creld1 the z-score was 0.524 (inactive).
With GGAUCAACCACAUCAGCUCTT against Hrh2 the z-score was -0.838 (inactive).
With GCUAUUCAAUGGACCAGAATT against Olfr490 the z-score was -2.26 (active).
With GGAGUUGUUGUGCUUUUAATT against Tmem45a the z-score was 3.02 (active).
For GCUGUUGGUCUGAUAGCUUTT against Hadhb, the z-score was 0.378 (inactive).
With GCCCUCUUAUCUGAAUAAUTT against Stk17b the z-score was 2.19 (active).
For CCAAUGAGAGUUCUAUGAUTT against Cxxc4, the z-score was -0.192 (inactive).
In the case of GCUUCAACCCGGUCACACUTT against Kif6, the z-score is reported as 2.81 (active).
In the case of GGAAGUGCUGCACAUACUATT against Bnc2, the z-score is reported as -0.525 (inactive).
With CCUAAACCCAUUCCAGUCUTT against Dpm3 the z-score was 0.104 (inactive).
With GGAUUUGCCUUAAAAAAUCTT against Dock4 the z-score was -0.0352 (inactive).
In the case of GACUUCAGACAAAUAGUGCTT against Lce1i, the z-score is reported as -1.24 (inactive).
In the case of GCCACGGCCAGUAAAACAUTT against Cdcp1, the z-score is reported as 0.335 (inactive).
For GGCCUUGAGAGGCUAAUACTT against Spata20, the z-score was -1.27 (inactive).
For GGCCCUCACAAUGAAUAUGTT against Efs, the z-score was -0.115 (inactive).
In the case of GGUUGUCUUUCUACUCGGGTT against Plpp1, the z-score is reported as 1.37 (inactive).
With CGUGUGAAGAAAAUUGAUGTT against Mmp27 the z-score was 0.568 (inactive).
With CCGUAGUAUCCACUGAUUGTT against Olfr1322 the z-score was -0.34 (inactive).
With GGGACAUGAGUAACUGAUGTT against Dhx8 the z-score was -0.908 (inactive).
With GGAAGGUUUGUUGUUUUGUTT against Apon the z-score was -1.58 (inactive).
With GGAACUCAAAUUGAAAAGGTT against Manea the z-score was -0.135 (inactive).
In the case of CCAAUUGGAAGAAUCCAGGTT against Gsdmc3, the z-score is reported as -0.542 (inactive).
In the case of GGUCCACUUGCCAUCUAUUTT against Zfp54, the z-score is reported as -1.09 (inactive).
For GUUUUUCUGGGCAAUUUUATT against Olfr739, the z-score was 2.11 (active).
With GCAAAUAUUGGCCACUCUCTT against Prpf19 the z-score was -0.523 (inactive).
For CAGCAUGAUGAUGGAGACCTT against Sox1, the z-score was 0.708 (inactive).
With CGCAGUUCAUCGCAUGAUUTT against Arhgef12 the z-score was 0.611 (inactive).
With GUCUGGAUAUUUGACACUATT against Tmem60 the z-score was -0.637 (inactive).
With CGAGAUGAAAUAUACAGAUTT against Trat1 the z-score was 1.12 (inactive).
In the case of GGAGACUGUGAUUGAGAUGTT against Rnf181, the z-score is reported as -0.401 (inactive).
In the case of CCAGAAAACCAAACAACAGTT against Olfr1357, the z-score is reported as 0.287 (inactive).
For GCAAAGUACCCACCUUUGUTT against Pitpna, the z-score was 2.06 (active).
For CCUUGUAGUAAUAGGGAUGTT against Olfr116, the z-score was 0.681 (inactive).
With GGGCUGUGAACACAAGUGUTT against Megf6 the z-score was 2.02 (active).
In the case of GCACUCACGAUCAUCUUUGTT against Has1, the z-score is reported as -0.513 (inactive).
In the case of CGAAGUGGUCAAGUUCUCUTT against Fbxo17, the z-score is reported as -2.09 (active).
In the case of GGAAUAGGACCUAUGUCUGTT against Nr2e1, the z-score is reported as -0.455 (inactive).
With GGUCCUUUGAUGCUGACUGTT against Sfrp4 the z-score was -2.07 (active).
With GCACCAUUUUAAGAUCUGCTT against Prr13 the z-score was 0.238 (inactive).
For GGACAAUGAACUGAUUACCTT against Ap1s2, the z-score was 0.992 (inactive).
In the case of GGCAGCUGAUCAGAAAUCATT against Gabrg3, the z-score is reported as -1.13 (inactive).
For GGCAUGAAUGAGUUUAUCATT against Vps8, the z-score was -1.12 (inactive).
For GGGACCAGAACCACAAACATT against Ghsr, the z-score was -1.62 (inactive).
In the case of GGAACUGUCACAACUGCUATT against Acat3, the z-score is reported as 3.22 (active).
In the case of GCAAGGAAAAUCUAUACCGTT against Rgs2, the z-score is reported as -0.954 (inactive).
With GCCGACUUUAAUGACUGCUTT against Cmtm4 the z-score was 1.71 (inactive).
With GGCGAUCAGGCAUCAUCCUTT against Aox1 the z-score was -0.153 (inactive).
With GGAAGUAUGAAAUUAUCAGTT against Car12 the z-score was 0.0371 (inactive).
With GGAAAGGUCAAGAGAAUUUTT against Strn3 the z-score was -1.16 (inactive).
In the case of CGAGUGCUUCUCUUGACAUTT against Mrpl22, the z-score is reported as -0.43 (inactive).
With GUCAAAGAGUUUCAGCAUCTT against Foxl1 the z-score was 0.664 (inactive).
In the case of GGGCAAAAAAGGUCUAUUCTT against Rfpl4, the z-score is reported as 0.44 (inactive).
In the case of CCCAUACUGUCACUUUAAGTT against H2bc8, the z-score is reported as -2.23 (active).
In the case of CGAUGGUGAUUCCCAUGUUTT against Olfr996, the z-score is reported as 0.529 (inactive).
For GGAAGGACAAUCAGUUCCUTT against Thsd7b, the z-score was 0.999 (inactive).
With CCAACUCGGCUGUUUUUUATT against F11r the z-score was 0.149 (inactive).
For GGGCCACAGCUUAAUACUGTT against Ptov1, the z-score was 3.28 (active).
With GGUACUGCUAUGAGAAACUTT against Adam22 the z-score was 0.224 (inactive).
In the case of GGAUGUUCUCAAACUACAATT against Kdm1b, the z-score is reported as 0.702 (inactive).
With CCUGGCAGUAAUCACCAUUTT against Olfr1158 the z-score was -0.117 (inactive).
For GGACUAGCAAGCUCUUCAGTT against Fancd2, the z-score was -0.578 (inactive).
With GCCCUACCUUACCUGAUACTT against Rab17 the z-score was 2.03 (active).
For GGAUUCCAGAGAAAUGUGATT against Lrrc66, the z-score was -2.62 (active).
With GGAUGAAAUGAACCUAGAGTT against Sh3pxd2b the z-score was -2.16 (active).
In the case of CGAUACACUGGUGCCCUAUTT against Tmem201, the z-score is reported as -0.158 (inactive).
With GCUCUAAAACUGUGUACUCTT against 4930579K19Rik the z-score was -0.167 (inactive).
For GGAAGAGAAAACAACAGUUTT against Phactr4, the z-score was -1.26 (inactive).
For GCUAAAGAUGAGCGUACAUTT against Myh10, the z-score was 1.44 (inactive).
With CCCAGCUUUCAUCCUUUGUTT against Emc7 the z-score was 0.237 (inactive).
With GCUUCCUAGAUCAUGACUGTT against Ube2g2 the z-score was -0.318 (inactive).
With GGAGGCAUGCCCUAUGAAUTT against Zfp11 the z-score was 1.4 (inactive).
With GCCUAGCAAUGACUGGGAUTT against Sdhaf2 the z-score was -0.635 (inactive).
In the case of GGACAAAAUUGAACACAAGTT against Pogz, the z-score is reported as 2.86 (active).
With CCACAGGGACAACAAACUATT against Arid3b the z-score was 0.0513 (inactive).
In the case of GGGCAGGUGGAUGUGGAAATT against Ryr2, the z-score is reported as 0.546 (inactive).
With GGUAAAGGGUUCUUGGACATT against Eps15l1 the z-score was -0.156 (inactive).
In the case of GGCCCAAGAUUUCAAUUAGTT against 9130230L23Rik, the z-score is reported as -0.0833 (inactive).
For GGCCAUUUCUAUGAAAUUATT against Olfr1016, the z-score was -2 (active).
In the case of GGACCAUCCCUGUUUUAUATT against Ifrd2, the z-score is reported as -0.0712 (inactive).
With GGUCAGAAAAGUAUGUUGGTT against Naip5 the z-score was 0.208 (inactive).
With GCAAGAAAAGGUGCUAUCUTT against Med4 the z-score was -0.314 (inactive).
With GCGAAUUCGUGAGAAGAGCTT against Ripk4 the z-score was -0.884 (inactive).
With GGUCAAAGAUGGAGUAAAUTT against Tmem87a the z-score was -2.31 (active).
With GCCGACCACAGUACAAGACTT against Bivm the z-score was 1.08 (inactive).
In the case of “CGUUUUUCUCUAACUUACATT against Ldlrad3”, the z-score is reported as 2.6 (active).
In the case of GGACAUUCUCUACCGAAUATT against Acsm1, the z-score is reported as 2.04 (active).
For GGAGAAAAUUCAAGUCACCTT against Olfr663, the z-score was 0.215 (inactive).
For GGCAGUCUUAUAAUUCAUCTT against Zfp944, the z-score was -1.08 (inactive).
With GGUGUGUAUGGUGCUAGGATT against Olfr1507 the z-score was -2.43 (active).
With GGAACACUGGAAAAAUGUUTT against Ldhc the z-score was 0.176 (inactive).
In the case of GCCAAAUACUUUUUUACCCTT against Slc38a2, the z-score is reported as 0.682 (inactive).
With GGGCUAGCCUAGAUAAAAATT against Sltm the z-score was -1.38 (inactive).
In the case of CCUGCAAUCAAAACAUCAATT against Vmn1r10, the z-score is reported as 1.13 (inactive).
With GGCUUGAAGCCCUAGUACUTT against Prss30 the z-score was 2.46 (active).
With GGAGGCUAUUACUGUUUAUTT against Fam107b the z-score was 0.601 (inactive).
With GGGAAACUCAAACUGAUUGTT against 9930104L06Rik the z-score was 0.0417 (inactive).
For GCUAAGUUUCACCCAAAGGTT against Dennd2c, the z-score was 1.42 (inactive).
For GGCUUAGCUUUUGUGAUUCTT against Olfr143, the z-score was -1.24 (inactive).
With GGACCUAAGGGAUCUAUUGTT against Col5a3 the z-score was 0.000962 (inactive).
In the case of GGCAAUAAAUAUCCAGAAATT against Crygn, the z-score is reported as 1.02 (inactive).
For GGAACUGCUAAUCAACCAUTT against Zmynd10, the z-score was -2.14 (active).
For GCCUGUCAACUACCCAUAUTT against Ergic3, the z-score was -1.13 (inactive).
With GGUGGAAGAGGAGAGUGAATT against Ncl the z-score was -0.284 (inactive).
With CCUUGAUGCUCGUAGGAAGTT against Efr3a the z-score was -1.11 (inactive).
With CCCUCCUCAGUAUUGUACUTT against Dtx2 the z-score was 2.51 (active).
In the case of GGUGUCUUUGCUCUUAAUUTT against Sike1, the z-score is reported as 0.277 (inactive).
